Source: PubChem BioAssay (NCATS)
Where “and” joins values, the source holds several entries; their conditions need not be identical. Equal values may be shown once. Results filed as inconclusive are left out. Where a call stands in place of a potency, no number is given. Calls of active or inactive are those of the source. Calls follow the shape of the dose curve; as a rule, active = well fitted cell-killing curve with a large enough effect; inconclusive = small, poorly fitted or top-dose-only effect; inactive = no such curve, though single readings can be large or run the other way.

Assay: qHTS of pediatric cancer cell lines to identify multiple opportunities for drug repurposing: Primary screen for NB-EBc1 cells (AID 1347095)
Settings: NB-EBc1 neuroblastoma viability, CellTiter-Glo luminescence, 48 h; series mostly up to 46 µM
Text: Drug repurposing or repositioning has been offered as a strategy for drug development in oncology programs. This approach has special potential for childhood cancers and other rare or orphan diseases, where the expected return on new drug development has been a disincentive to pharmaceuticals. […] In this project we exploit the poly-pharmacology of drugs to discover new indications via phenotypic screening of a panel of 19 well-characterized cell lines derived from solid tumors seen in children and adolescents. The goal is to identify approved drugs with previously unrecognized anticancer properties that has the potential to reveal new mechanisms and biological processes involved in carcinogenesis or drug resistance. We employed a titration-based paradigm (quantitative high-throughput screening or qHTS), where all compounds were tested at multiple concentrations for their effect on cell viability. Concentration-response curves (CRCs) were derived directly from the primary screen, and both potency and efficacy values were used to identify compounds with robust bioactivity profiles. We screened the NIH Chemical Genomics Center (NCGC) Pharmaceutical Collection (NPC) and Mechanism Interrogation Plate (MIPE) small molecule collections of approved and investigational compounds against these cell lines; and measured metabolically active cells after 48 hours of compound treatment as a proxy for cell viability. […] Assay Submitter: Nathalia J. Martinez, National Center for Advancing Translational Sciences, National Institutes of Health, Rockville, MD, USA; email: natalia.martinez@nih.gov Shen, M et al. Quantitative high-throughput phenotypic screening of pediatric cancer cell lines identifies multiple opportunities for drug repurposing. Oncotarget 2017 Dec 19;9(4):4758-4772. PMID 29435139.
The cells were obtained from University of North Carolina (UNC), Pediatric Preclinical Testing Program (PPT), and Coriell Institute (CI). qHTS cell viability assay: Cells were assayed in growth media at a density of 500-1,000 cells/well. Five microliters of cells were dispensed into 1,536-well, white, solid-bottom, TC-treated plates (Greiner Bio One) using a multidrop dispenser and incubated at 37 degrees C, 5% CO2, under a humidified atmosphere for 5 hours. Twenty-three nanoliters of compounds and controls (neutral control DMSO or positive control bortezomib at final concentration of 2.3 µM) were subsequently transferred by Kalypsys pintool. For primary screens, the MIPE collection was tested at 11-point dilutions (final concentrations range from 0.78 nM to 46 µM) and the NPC collection at 8-point dilutions (final concentrations range from 0.59 nM to 46 µM). Compounds tested in follow-up screens were assayed at 11-point dilutions. Cells were incubated for 48 hours, followed by addition of 3 µL of CellTiter-Glo (Promega). After a 15 min incubation at room temperature, samples were analyzed for luminescence intensity using a ViewLux High-throughput CCD imager equipped with clear filters.
Potency is read from the fitted curve at half-maximal effect.

Compound | Potency
CC1(C)[C@H](C(=O)O)N2C(=O)C[C@H]2S1(=O)=O | inactive
CC1=NN(c2ccccc2)C(=O)C1 | inactive
O=C(O)c1ccc(-n2nc(-c3ccccc3O)nc2-c2ccccc2O)cc1 | 8.33 µM (active)
NC(=O)N1c2ccccc2CC(=O)c2ccccc21 | inactive
CCCc1cc(C(N)=S)ccn1 | inactive
CC1=C(C(=O)O)N2C(=O)[C@@H](NC(=O)C(N)c3ccccc3)[C@H]2SC1 (stereo not given in full) | inactive
CCOCC(O)COc1ccc(NC(=O)CC[S+](C)C)cc1 (stereo not given) | inactive
COc1cc2c(Nc3ccc(Br)cc3F)ncnc2cc1OCC1CCN(C)CC1 | inactive
CN1CCN(c2c(F)cc3c(=O)c(C(=O)O)cn(CCF)c3c2F)CC1 | inactive
Cc1ccc(S(=O)(=O)N[C@@H](Cc2ccccc2)C(=O)CCl)cc1 | 16.6 µM (active)
CCN(CC)CC#CCOC(=O)C(O)(c1ccccc1)C1CCCCC1 (stereo not given) | inactive
COc1nc(N)nc2c1ncn2[C@@H]1O[C@H](CO)[C@@H](O)[C@@H]1O | inactive
CC(C)C1CCC(C(=O)N[C@H](Cc2ccccc2)C(=O)O)CC1 (stereo not given in full) | inactive
COc1cc2nc(N3CCCN(C)CC3)nc(NC3CCN(Cc4ccccc4)CC3)c2cc1OC | 23.5 µM (active)
CCCCS(=N)(=O)CCC(N)C(=O)O (stereo not given) | inactive
Clc1ccccc1CN1CCc2sccc2C1 | inactive
CC(=O)CC(c1ccccc1)c1c(O)c2ccccc2oc1=O (stereo not given) | inactive
O=S(=O)(c1cccc2cnccc12)N1CCCNCC1 | inactive
O=c1cc(O)c(Cl)c[nH]1 | inactive
COc1cc(NCc2ccc3nc(N)nc(N)c3c2C)cc(OC)c1OC | 3.72 µM (active)

Compound | Potency
CC(C)(Sc1cc(C(C)(C)C)c(O)c(C(C)(C)C)c1)Sc1cc(C(C)(C)C)c(O)c(C(C)(C)C)c1 | inactive
COC(=O)Nc1nc2ccc(Sc3ccccc3)cc2[nH]1 | 0.469 µM (active)
Cn1c(=O)c2c(ncn2CC(O)CO)n(C)c1=O (stereo not given) | inactive
Nc1ccc(S(=O)(=O)Nc2ccccn2)cc1 | inactive
NC1(c2ccc(-c3nc4ccn5c(=O)[nH]nc5c4cc3-c3ccccc3)cc2)CCC1 | 2.35 µM (active) and 11.9 µM (active)
COc1ncnc(NS(=O)(=O)c2ccc(N)cc2)c1OC | inactive
CCCOc1ccc(C(=O)OCCN(CC)CC)cc1N | inactive
NC(=O)c1cccnc1 | inactive
COC(=O)Nc1nc2ccc(S(=O)c3ccccc3)cc2[nH]1 (stereo not given) | 473 nM (active) and 8.33 µM (active)
CCn1cc(C(=O)O)c(=O)c2cc(F)c(N3CCN(C)CC3)cc21 | inactive
CN(C)c1ccc(C(=C2C=CC(=[N+](C)C)C=C2)c2ccc(N(C)C)cc2)cc1 | 2.99 µM (active) and 935 nM (active)
O=S(=O)(O)CCS | inactive
Cc1noc(NS(=O)(=O)c2ccc(N)cc2)c1C | inactive
CN1CCCC(n2nc(Cc3ccc(Cl)cc3)c3ccccc3c2=O)CC1 (stereo not given) | 1.18 µM (active)
CC(C)NCC(O)c1ccc(NS(C)(=O)=O)cc1 (stereo not given) | inactive
CCCN[C@H]1CCc2nc(N)sc2C1 | inactive
CNNCc1ccc(C(=O)NC(C)C)cc1 | inactive
CNS(=O)(=O)Cc1ccc2[nH]cc(CCN(C)C)c2c1 | inactive
CC(C)OC(=O)OCOP(=O)(CO[C@H](C)Cn1cnc2c(N)ncnc21)OCOC(=O)OC(C)C | inactive
COc1cnc(NS(=O)(=O)c2ccc(N)cc2)nc1 | inactive
